{"source": "PubChem BioAssay AID1159580", "about": "(chemical genetic matrix, 2015)", "assay": "chemical genetic growth profiling, strain panel (AID 1159580);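 further: tested at 20 µM; growth read once vehicle control cultures reached saturation at 30 °C; 1 = growth at the plate median or of vehicle wells; lower values mean less growth of the strain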", "conditions": "S. cerevisiae deletion strains, growth OD", "note": "Screen size: about 5,500 compounds; about 2,000 (36%) were called active. About 18% were inconclusive and are not listed. This is one part of the list. A number with no mark means an inactive call. No stated cut-off is given here; in the data, active means normalized growth mostly below about 0.91 (no sharp cut-off); inconclusive means no clear call, values can overlap the other calls; inactive means mostly above about 0.92.", "data": [{"molecule": "Cc1ccccc1C(=O)Oc1ccc(C(F)(F)F)cc1[N+](=O)[O-]", "values": [{"measurement": "normalized growth", "setting": "locus YAR019C, strain CDC15, active compounds read low", "value": 0.961}, {"measurement": "normalized growth", "setting": "locus YBL105C, strain PKC1, active compounds read low", "value": 0.969}, {"measurement": "normalized growth", "setting": "locus YBR135W, strain CKS1, active compounds read low", "value": 0.964}, {"measurement": "normalized growth", "setting": "locus YBR136W, strain MEC1, active compounds read low", "value": 0.962}, {"measurement": "normalized growth", "setting": "locus YBR160W, strain CDC28, active compounds read low", "value": 0.966}, {"measurement": "normalized growth", "setting": "locus YDL017W, strain CDC7, active compounds read low", "value": 0.975}, {"measurement": "normalized growth", "setting": "locus YDL028C, strain MPS1, active compounds read low", "value": 0.947}, {"measurement": "normalized growth", "setting": "locus YDL101C, strain DUN1, active compounds read low", "value": 0.979}, {"measurement": "normalized growth", "setting": "locus YDL108W, strain KIN28, active compounds read low", "value": 0.964}, {"measurement": "normalized growth", "setting": "locus YDL132W, strain cdc53, active compounds read low", "value": 0.964}, {"measurement": "normalized growth", "setting": "locus YDL214C, strain PRR2, active compounds read low", "value": 0.864}, {"measurement": "normalized growth", "setting": "locus YDR052C, strain DBF4, active compounds read low", "value": 0.969}, {"measurement": "normalized growth", "setting": "locus YDR054C, strain cdc34, active compounds read low", "value": 0.965}, {"measurement": "normalized growth", "setting": "locus YDR226W, strain ADK1, active compounds read low", "value": 0.982}, {"measurement": "normalized growth", "setting": "locus YDR477W, strain SNF1, active compounds read low", "value": 0.937}, {"measurement": "normalized growth", "setting": "locus YER123W, strain YCK3, active compounds read low", "value": 0.883}, {"measurement": "normalized growth", "setting": "locus YER133W, strain GLC7, active compounds read low", "value": 0.941}, {"measurement": "normalized growth", "setting": "locus YFL009W, strain cdc4, active compounds read low", "value": 0.96}, {"measurement": "normalized growth", "setting": "locus YFL029C, strain CAK1, active compounds read low", "value": 0.965}, {"measurement": "normalized growth", "setting": "locus YFR003C, strain YPI1, active compounds read low", "value": 0.972}, {"measurement": "normalized growth", "setting": "locus YFR019W, strain FAB1, active compounds read low", "value": 0.979}, {"measurement": "normalized growth", "setting": "locus YFR028C, strain CDC14, active compounds read low", "value": 0.963}, {"measurement": "normalized growth", "setting": "locus YGR040W, strain KSS1, active compounds read low", "value": 0.934}, {"measurement": "normalized growth", "setting": "locus YGR052W, strain FMP48, active compounds read low", "value": 0.894}, {"measurement": "normalized growth", "setting": "locus YGR092W, strain DBF2, active compounds read low", "value": 0.807}, {"measurement": "normalized growth", "setting": "locus YHR030C, strain SLT2, active compounds read low", "value": "0.769 (active)"}, {"measurement": "normalized growth", "setting": "locus YHR079C, strain IRE1, active compounds read low", "value": 0.836}, {"measurement": "normalized growth", "setting": "locus YHR082C, strain KSP1, active compounds read low", "value": 0.951}, {"measurement": "normalized growth", "setting": "locus YHR205W, strain SCH9, active compounds read low", "value": 0.79}, {"measurement": "normalized growth", "setting": "locus YIL147C, strain SLN1, active compounds read low", "value": 0.97}, {"measurement": "normalized growth", "setting": "locus YJL095W, strain BCK1, active compounds read low", "value": 0.831}, {"measurement": "normalized growth", "setting": "locus YJL128C, strain PBS2, active compounds read low", "value": 0.868}, {"measurement": "normalized growth", "setting": "locus YJL157C, strain FAR1, active compounds read low", "value": 0.899}, {"measurement": "normalized growth", "setting": "locus YJR016C, strain ILV3, active compounds read low", "value": 0.968}, {"measurement": "normalized growth", "setting": "locus YJR066W, strain TOR1 (second series), active compounds read low", "value": 0.891}, {"measurement": "normalized growth", "setting": "locus YJR066W, strain TOR1, active compounds read low", "value": 0.948}, {"measurement": "normalized growth", "setting": "locus YKL048C, strain ELM1, active compounds read low", "value": 0.925}, {"measurement": "normalized growth", "setting": "locus YKL067W, strain YNK1, active compounds read low", "value": 0.879}, {"measurement": "normalized growth", "setting": "locus YKL101W, strain HSL1, active compounds read low", "value": 0.874}, {"measurement": "normalized growth", "setting": "locus YKL193C, strain SDS22, active compounds read low", "value": 0.971}, {"measurement": "normalized growth", "setting": "locus YKL203C, strain TOR2, active compounds read low", "value": 0.956}, {"measurement": "normalized growth", "setting": "locus YLR113W, strain HOG1, active compounds read low", "value": "0.614 (active)"}, {"measurement": "normalized growth", "setting": "locus YLR133W, strain CKI1, active compounds read low", "value": 0.909}, {"measurement": "normalized growth", "setting": "locus YLR403W, strain SFP1, active compounds read low", "value": 0.908}, {"measurement": "normalized growth", "setting": "locus YML070W, strain DAK1, active compounds read low", "value": 0.891}, {"measurement": "normalized growth", "setting": "locus YMR001C, strain CDC5, active compounds read low", "value": 0.969}, {"measurement": "normalized growth", "setting": "locus YMR205C, strain PFK2 (second series), active compounds read low", "value": 0.898}, {"measurement": "normalized growth", "setting": "locus YMR277W, strain FCP1, active compounds read low", "value": 0.962}, {"measurement": "normalized growth", "setting": "locus YNL006W, strain LST8, active compounds read low", "value": 0.977}, {"measurement": "normalized growth", "setting": "locus YNL020C, strain ARK1, active compounds read low", "value": 0.893}, {"measurement": "normalized growth", "setting": "locus YNL161W, strain CBK1, active compounds read low", "value": 0.971}, {"measurement": "normalized growth", "setting": "locus YNL183C, strain NPR1, active compounds read low", "value": 0.861}, {"measurement": "normalized growth", "setting": "locus YNL207W, strain RIO2, active compounds read low", "value": 0.956}, {"measurement": "normalized growth", "setting": "locus YNL222W, strain SSU72, active compounds read low", "value": 0.955}, {"measurement": "normalized growth", "setting": "locus YNL307C, strain MCK1 (second series), active compounds read low", "value": 0.823}, {"measurement": "normalized growth", "setting": "locus YOL078W, strain AVO1, active compounds read low", "value": 0.969}, {"measurement": "normalized growth", "setting": "locus YOL136C, strain PFK27, active compounds read low", "value": 0.869}, {"measurement": "normalized growth", "setting": "locus YOR061W, strain CKA2, active compounds read low", "value": 0.879}, {"measurement": "normalized growth", "setting": "locus YOR119C, strain RIO1, active compounds read low", "value": 1}, {"measurement": "normalized growth", "setting": "locus YOR231W, strain MKK1, active compounds read low", "value": 0.827}, {"measurement": "normalized growth", "setting": "locus YOR329C, strain SCD5, active compounds read low", "value": 0.964}, {"measurement": "normalized growth", "setting": "locus YPL031C, strain PHO85, active compounds read low", "value": 0.917}, {"measurement": "normalized growth", "setting": "locus YPL153C, strain RAD53, active compounds read low", "value": 0.917}, {"measurement": "normalized growth", "setting": "locus YPL204W, strain HRR25, active compounds read low", "value": 0.882}, {"measurement": "normalized growth", "setting": "locus YPL209C, strain IPL1, active compounds read low", "value": 0.967}, {"measurement": "normalized growth", "setting": "locus YPL256C, strain CLN2, active compounds read low", "value": "0.784 (active)"}, {"measurement": "normalized growth", "setting": "locus YPR025C, strain CCL1, active compounds read low", "value": 0.959}, {"measurement": "normalized growth", "setting": "locus YPR106W, strain ISR1, active compounds read low", "value": 0.955}, {"measurement": "normalized growth", "setting": "locus YPR111W, strain DBF20, active compounds read low", "value": 0.912}, {"measurement": "normalized growth", "setting": "strain NNK1, active compounds read low", "value": 0.941}, {"measurement": "normalized growth", "setting": "strain TSCII, active compounds read low", "value": 0.96}]}, {"molecule": "O=C(Nc1cccc(C(=O)Nc2ccc(S(=O)(=O)O)c3cc(S(=O)(=O)O)cc(S(=O)(=O)O)c23)c1)Nc1cccc(C(=O)Nc2ccc(S(=O)(=O)O)c3cc(S(=O)(=O)O)cc(S(=O)(=O)O)c23)c1", "values": [{"measurement": "normalized growth", "setting": "locus YAL040C, strain CLN3, active compounds read low", "value": 1.05}, {"measurement": "normalized growth", "setting": "locus YCL061C, strain MRC1 (second series), active compounds read low", "value": 0.981}, {"measurement": "normalized growth", "setting": "locus YDR150W, strain NUM1, active compounds read low", "value": 0.976}, {"measurement": "normalized growth", "setting": "locus YDR363W, strain ESC2, active compounds read low", "value": 1.02}, {"measurement": "normalized growth", "setting": "locus YER002W, strain NOP16, active compounds read low", "value": 0.968}, {"measurement": "normalized growth", "setting": "locus YMR263W, strain SAP30, active compounds read low", "value": 0.973}, {"measurement": "normalized growth", "setting": "locus YNL153C, strain GIM3, active compounds read low", "value": 0.977}, {"measurement": "normalized growth", "setting": "locus YNL175C, strain NOP13, active compounds read low", "value": 0.978}, {"measurement": "normalized growth", "setting": "locus YNL197C, strain WHI3, active compounds read low", "value": 0.968}, {"measurement": "normalized growth", "setting": "locus YNL224C, strain SQS1, active compounds read low", "value": 0.981}, {"measurement": "normalized growth", "setting": "locus YOR083W, strain WHI5 (second series), active compounds read low", "value": 0.97}]}]}
